Data on 16 compounds can be found in PubChem BioAssay.

A short description of assay [1]: stimulators of nuclear beta-catenin in C2C12, primary screen, imaging, WNT3A-conditioned medium, mouse C2C12, NPC library (AID 1117326; in the data active means nuclear beta-catenin stimulation mostly above about 4.2%, no sharp cut-off; inactive means mostly below about 10%; further: reference of the scale not given here). The settings on record: stronger effect = higher value.
Assay [2] in a line: stimulators of insulin release from INS-1E, primary screen, cell-based, 5 mM glucose, NPC library (AID 1117329;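 active means compound raises insulin release from rat beta cells at 5 mM glucose, no numeric limit stated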; further: reference of the scale not given here). Particulars: rat INS-1E insulin secretion, at 10 µM, stronger effect = higher value.
Assay [3] can be described thus: growth inhibition of GSK3B-pretreated HCT116 cells – cell-based, CellTiter-Glo, 0.2 to 20 µM (AID 1117336). The settings on record: HCT116 viability after GSK3B inhibitor, at 20 µM, stronger effect = higher value. (In ATP-based viability assays light output follows the ATP content of the culture.)
Assay [4] in a line: inhibition of endothelial tube formation, primary screen, imaging, VEGF stimulated, CD31 staining, tube area, NPC library (AID 1117340;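 active means compound that reduces growth-factor-driven endothelial tube area in a mixed cell culture, no cutoff stated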). Particulars: VEGF-stimulated ADSC/ECFC co-culture, at 10 µM, stronger effect = higher value.
Assay [5] is described as follows: glucagon-like peptide 1 release enhancers, primary assay, NCI-H716 cell line, NPC library (AID 1117341;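 active means compound raises GLP1 secretion from the human gut endocrine cells, with no numeric limit stated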; further: reference of the scale not given here). Particulars: NCI-H716 cells, at 10 µM, stronger effect = higher value.
Assay [6] is described as follows: HCT116 colon cancer cell growth inhibition, primary screen, CellTiter-Glo luminescence, NPC library (AID 1117342;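 active means compounds that lower survival of HCT116 colon cancer cells in the luminescence readout, no numeric limit stated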). Particulars: at 20 µM (top of the series).
The nature of assay [7]: CellTiter-Glo luminescent readout of SW480 viability loss, NPC library primary (AID 1117343;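 active means compounds that lower viability of the colon cancer cells in the luminescence readout, with no numeric limit stated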). Particulars: CellTiter-Glo luminescence; at 20 µM (top of the series).
Assay [8] can be described thus: decreased DLD-1 cellular survival, CellTiter-Glo luminescent readout, NPC compound collection, primary HTS (AID 1117346;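 active means compounds that lower survival of DLD-1 colon cancer cells in the luminescence readout, no cutoff given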). Particulars: DLD-1 viability, CellTiter-Glo luminescence; at 20 µM (top of the series).

Activity calls are given as the source filed them.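 How the source made its calls, unless noted: active means compounds lowering colon cancer cell viability after pretreatment blocking the GSK3B kinase; inactive means the rest.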

With `CC(C=CC1=C(C)CCCC1(C)C)=CC=CC(C)=CC(=O)Oc1c(C)c(C)c2c(c1C)CC[C@@](C)(CCC[C@H](C)CCC[C@H](C)CCCC(C)C)O2`, the nuclear beta-catenin stimulation is 2.1% (inactive) in assay [1] (at 10 µM) and 2.2% in assay [1] (stimulation, at 2 µM). Moreover, the insulin secretion stimulation in assay [2] is 2.9% (inactive). The viability decrease in assay [3] was 2.5% (inactive). In addition, in assay [4], the tube area decrease is -4.2% (inactive). Further, the GLP1 secretion stimulation in assay [5] is 2.3% (inactive). Also, the inhibition of viability in assay [6] was 32.1% (inactive). The viability decrease (inhibition) is -36.9% (inactive) in assay [7] and 4% (inactive) in assay [8].

In the case of `Cc1cccc(C)c1OCC(=O)N[C@@H](Cc1ccccc1)[C@@H](O)C[C@H](Cc1ccccc1)NC(=O)[C@H](C(C)C)N1CCCNC1=O`, the nuclear beta-catenin stimulation in assay [1] (at 10 µM) is 2% (inactive); in assay [1] (stimulation, at 2 µM), -0.1%. Also, the insulin secretion stimulation in assay [2] is 2.4% (inactive). Further, the viability decrease in assay [3] is 67.4% (active). In addition, the tube area decrease in assay [4] was 2% (inactive). In addition, in assay [5], the GLP1 secretion stimulation was 1.5% (inactive). Besides, the inhibition of viability in assay [6] is 43.5% (inactive). Also, the figures for the viability decrease (inhibition) in assay [7] and in assay [8] were 80.2% (active) and 73.5% (active), respectively.

`CN(C)CCCOC1(Cc2ccccc2)CCCCCC1`: the nuclear beta-catenin stimulation was 6% (inactive) in assay [1] (at 10 µM) and 5.8% in assay [1] (stimulation, at 2 µM). In addition, the insulin secretion stimulation in assay [2] is 4.2% (inactive). For the same compound, the viability decrease in assay [3] was -55.2% (inactive). Also, the tube area decrease in assay [4] was 17.7% (inactive). Moreover, the GLP1 secretion stimulation in assay [5] was 6.8% (inactive). Further, in assay [6], the inhibition of viability was 7.6% (inactive). The results for the viability decrease (inhibition) in assay [7] and in assay [8] were 33.2% (inactive) and -33.1% (inactive), respectively.

In the case of `CCCCC/C=C\C/C=C\CCCCCCCC(=O)NC(C)c1ccccc1` (centres undefined), the nuclear beta-catenin stimulation is 0.2% (inactive) in assay [1] (at 10 µM) and 2.1% in assay [1] (stimulation, at 2 µM). Besides, the insulin secretion stimulation in assay [2] is 1% (inactive). Further, the viability decrease in assay [3] was 23.3% (inactive). The tube area decrease in assay [4] was -5.3% (inactive). Besides, in assay [5], the GLP1 secretion stimulation was 0.2% (inactive). Also, the inhibition of viability in assay [6] is 52% (active). For the same compound, the viability decrease (inhibition) in assay [7] was 13.5% (inactive); in assay [8], 3.3% (inactive).

For `Cc1nc(-c2ccc(Cl)cc2)oc1COC(C)(C)C(=O)O`, the nuclear beta-catenin stimulation is 0.5% (inactive) in assay [1] (at 10 µM) and 0.6% in assay [1] (stimulation, at 2 µM). Also, the insulin secretion stimulation in assay [2] is 3.1% (inactive). The viability decrease in assay [3] was -10.1% (inactive). Besides, in assay [4], the tube area decrease was 9.7% (inactive). Moreover, the GLP1 secretion stimulation in assay [5] is -2.6% (inactive). Moreover, the inhibition of viability in assay [6] is 8.5% (inactive). Further, the figures for the viability decrease (inhibition) in assay [7] and in assay [8] were 14.8% (inactive) and 10% (active), respectively.

As to `CCCCNC(=O)NS(=O)(=O)c1ccc(N)cc1`, the nuclear beta-catenin stimulation in assay [1] (at 10 µM) was 1.6% (inactive); in assay [1] (stimulation, at 2 µM), 0.7%. In assay [2], the insulin secretion stimulation is 0.4% (inactive). For the same compound, the viability decrease in assay [3] was 2.75% (inactive). Further, the tube area decrease in assay [4] was -10.5% (inactive). Further, the GLP1 secretion stimulation in assay [5] was 1.9% (inactive). Also, the inhibition of viability in assay [6] was 1.4% (inactive). Moreover, the viability decrease (inhibition) is 27.3% (inactive) in assay [7] and 8.7% (inactive) in assay [8].

With `O=C1[C@@H]2[C@H]3CC[C@H](C3)[C@@H]2C(=O)N1CCCCN1CCN(c2ncccn2)CC1`, the nuclear beta-catenin stimulation in assay [1] (at 10 µM) is 10% (inactive); in assay [1] (stimulation, at 2 µM), 34.2%. The insulin secretion stimulation in assay [2] was 3.2% (inactive). Moreover, in assay [3], the viability decrease is -0.8% (inactive). Besides, the tube area decrease in assay [4] was 0.8% (inactive). In assay [5], the GLP1 secretion stimulation was 1.5% (inactive). For the same compound, the inhibition of viability in assay [6] is 45.5% (inactive). The viability decrease (inhibition) was 12.8% (inactive) in assay [7] and 1.2% (inactive) in assay [8].

On to `CCOC(CN1CCN(CC(C)C(=O)c2ccccc2)CC1)c1ccccc1` (centres undefined), for which the nuclear beta-catenin stimulation in assay [1] (at 10 µM) is 2.2% (inactive); in assay [1] (stimulation, at 2 µM), -0.1%. Moreover, in assay [2], the insulin secretion stimulation is 5% (inactive). In addition, the viability decrease in assay [3] was -4.9% (inactive). In addition, the tube area decrease in assay [4] was 14% (inactive). In addition, in assay [5], the GLP1 secretion stimulation was -1.8% (inactive). The inhibition of viability in assay [6] is 21.2% (inactive). Also, the viability decrease (inhibition) in assay [7] is 0.6% (inactive); in assay [8], -4.9% (inactive).

In the case of `O=C(Nc1ccc([N+](=O)[O-])cc1)Nc1ccc([N+](=O)[O-])cc1`, the nuclear beta-catenin stimulation in assay [1] (at 10 µM) was 3.2% (inactive); in assay [1] (stimulation, at 2 µM), 1.9%. In addition, the insulin secretion stimulation in assay [2] was -3.6% (inactive). For the same compound, in assay [3], the viability decrease is -7.9% (inactive). The tube area decrease in assay [4] is 62.3% (active). The GLP1 secretion stimulation in assay [5] was -0.9% (inactive). Moreover, the inhibition of viability in assay [6] was -44.5% (inactive). In addition, the viability decrease (inhibition) in assay [7] is 44.3% (inactive); in assay [8] it was -16.4% (inactive).

`CN1CCC[C@@H]1c1cccnc1`: the nuclear beta-catenin stimulation in assay [1] (at 10 µM) is -0.7% (inactive); in assay [1] (stimulation, at 2 µM), 1.5%. For the same compound, in assay [2], the insulin secretion stimulation is 1.5% (inactive). In addition, the viability decrease in assay [3] was -2.3% (inactive). Moreover, the tube area decrease in assay [4] was 12.5% (inactive). Moreover, the GLP1 secretion stimulation in assay [5] was 3.1% (inactive). Besides, the inhibition of viability in assay [6] was -5.8% (inactive). The values for the viability decrease (inhibition) in assay [7] and in assay [8] were 25.8% (inactive) and -23.3% (inactive), respectively.

Turning to `CCN1CCN(c2cc(-c3ccc(F)cc3)c3c(n2)CCCCCC3)CC1`, the nuclear beta-catenin stimulation in assay [1] (at 10 µM) is 0.2% (inactive); in assay [1] (stimulation, at 2 µM) it was -3.3%. The insulin secretion stimulation in assay [2] was 1.9% (inactive). Besides, in assay [3], the viability decrease was 104% (active). For the same compound, the tube area decrease in assay [4] was 24% (inactive). Further, the GLP1 secretion stimulation in assay [5] is 11.2% (inactive). In assay [6], the inhibition of viability was 113% (active). The results for the viability decrease (inhibition) in assay [7] and in assay [8] were 132% (active) and 102% (active), respectively.

On to `CCC(=O)O[C@]1(C(=O)COC)[C@@H](C)C[C@H]2[C@@H]3CCC4=CC(=O)C=C[C@]4(C)C3(F)[C@@H](O)C[C@@]21C` (some centres undefined), for which the nuclear beta-catenin stimulation in assay [1] (at 10 µM) was 1.5% (inactive); in assay [1] (stimulation, at 2 µM), 0.5%. Also, the insulin secretion stimulation in assay [2] is 1.1% (inactive). For the same compound, the viability decrease in assay [3] was -69.2% (inactive). Besides, in assay [4], the tube area decrease was 6.6% (inactive). Besides, the GLP1 secretion stimulation in assay [5] is -0.3% (inactive). Moreover, the inhibition of viability in assay [6] is -4.8% (inactive). For the same compound, the viability decrease (inhibition) in assay [7] is 6% (inactive); in assay [8], -2.9% (inactive).

Turning to `NNC(=O)CP(=O)(c1ccccc1)c1ccccc1`, the nuclear beta-catenin stimulation was 1.5% (inactive) in assay [1] (at 10 µM) and 0.6% in assay [1] (stimulation, at 2 µM). For the same compound, the insulin secretion stimulation in assay [2] is -2% (inactive). Besides, in assay [3], the viability decrease is -2.45% (inactive). Further, in assay [4], the tube area decrease is 34.3% (inactive). Also, in assay [5], the GLP1 secretion stimulation was 1.1% (inactive). For the same compound, the inhibition of viability in assay [6] is -12.6% (inactive). The viability decrease (inhibition) was 10% (inactive) in assay [7] and 7.2% (inactive) in assay [8].

Turning to `O=P(O)(O)C(O)(Cc1cnc2ccccn12)P(=O)(O)O`, the nuclear beta-catenin stimulation in assay [1] (at 10 µM) was -0.5% (inactive); in assay [1] (stimulation, at 2 µM), 1.4%. For the same compound, the insulin secretion stimulation in assay [2] is -0.3% (inactive). The viability decrease in assay [3] is 2.2% (inactive). In assay [4], the tube area decrease is 7.8% (inactive). Further, in assay [5], the GLP1 secretion stimulation is 4.3% (inactive). Moreover, the inhibition of viability in assay [6] is 13.5% (active). For the same compound, the viability decrease (inhibition) in assay [7] was 3.6% (inactive); in assay [8] it was 9.7% (inactive).

On to `COC(=O)c1ccc(O)cc1`, for which the nuclear beta-catenin stimulation in assay [1] (at 10 µM) is 1.3% (inactive); in assay [1] (stimulation, at 2 µM), 0.3%. In assay [2], the insulin secretion stimulation was -1.8% (inactive). The viability decrease in assay [3] is -8.75% (inactive). Besides, in assay [4], the tube area decrease is 4.5% (inactive). In addition, the GLP1 secretion stimulation in assay [5] was 0.6% (inactive). Besides, in assay [6], the inhibition of viability was -9.8% (inactive). In addition, the viability decrease (inhibition) in assay [7] was 18.8% (inactive); in assay [8] it was -6.75% (inactive).

Take `c1ccc(C(O[C@H]2CCCN(CCc3ccc4c(c3)OCO4)C2)c2ccccc2)cc1`: the nuclear beta-catenin stimulation was 0.9% (inactive) in assay [1] (at 10 µM) and 1.5% in assay [1] (stimulation, at 2 µM). The insulin secretion stimulation in assay [2] is 5.45% (inactive). Further, in assay [3], the viability decrease was 100% (active). Further, the tube area decrease in assay [4] was -6.8% (inactive). Also, the GLP1 secretion stimulation in assay [5] was 0.6% (inactive). The inhibition of viability in assay [6] was 96.3% (active). Also, the values for the viability decrease (inhibition) in assay [7] and in assay [8] were 101% (active) and 90.1% (active), respectively.
